{"source": "the supplement of paper PMC11006884", "note": "Of roughly 6,500 targets only a part is listed; those with a hit were picked by preference. About 2% of all pairs of compound and target were hits."}
{"compound": "COC(=O)C#Cc1ccccc1 [methyl 3-phenylpropiolate]", "assay": "log2 ratio of iodoacetamide-alkyne labeling of the cysteine site, DMSO over compound (competition); higher = stronger covalent engagement of the cysteine by the compound, active = 1 or more", "settings": "500 µM; treatment time 1 h; system: HEK293T cell lysate", "in_short": "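The log2 competition ratio per cysteine is defined as mean reporter intensity in control channels over mean reporter intensity in compound channels. Lysate from HEK293T cells (2 mg/mL) received electrophile (500 µM) or vehicle for 1 h at ambient temperature, followed by iodoacetamide alkyne for 1 h. Samples were clicked to sCIP-TMT reagents, pooled, trypsin-digested overnight at 37 °C, streptavidin-enriched, acid-eluted and run on Orbitrap Eclipse LC-MS/MS with FAIMS, with quantification in FragPipe. Three replicates with duplicate channels were used, and any cysteine quantified in only one replicate was excluded.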"}
{"target": "HMGCS1 C86 (UniProt Q01581)", "sequence (Q01581 whole entry, looked up)": "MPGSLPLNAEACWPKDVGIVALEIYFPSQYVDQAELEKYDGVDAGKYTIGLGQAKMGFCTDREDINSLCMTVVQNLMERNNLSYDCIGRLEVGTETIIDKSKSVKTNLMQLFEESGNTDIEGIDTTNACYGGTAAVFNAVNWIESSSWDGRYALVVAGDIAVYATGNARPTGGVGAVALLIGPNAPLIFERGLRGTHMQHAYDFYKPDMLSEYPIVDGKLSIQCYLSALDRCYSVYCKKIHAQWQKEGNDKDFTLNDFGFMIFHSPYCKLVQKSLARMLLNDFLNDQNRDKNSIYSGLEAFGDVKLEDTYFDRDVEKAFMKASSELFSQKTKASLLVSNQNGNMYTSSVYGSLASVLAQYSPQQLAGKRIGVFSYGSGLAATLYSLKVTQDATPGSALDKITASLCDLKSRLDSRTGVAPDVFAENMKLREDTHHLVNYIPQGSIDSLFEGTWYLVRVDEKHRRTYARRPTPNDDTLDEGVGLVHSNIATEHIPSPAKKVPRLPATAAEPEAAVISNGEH", "log2 ratio of iodoacetamide-alkyne labeling": "0.0742 (inactive)"}
{"target": "UniProt P62280_C60", "log2 ratio of iodoacetamide-alkyne labeling": "2.21 (active)"}
{"target": "UBE2V1 C144 (UniProt Q13404)", "sequence (Q13404 whole entry)": "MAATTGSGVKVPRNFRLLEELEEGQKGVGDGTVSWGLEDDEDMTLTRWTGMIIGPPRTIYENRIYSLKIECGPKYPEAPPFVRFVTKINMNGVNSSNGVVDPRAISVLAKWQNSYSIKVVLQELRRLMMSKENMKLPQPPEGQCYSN", "log2 ratio of iodoacetamide-alkyne labeling": "0.136 (inactive)"}
{"target": "RRP1B C628 (UniProt Q14684)", "log2 ratio of iodoacetamide-alkyne labeling": "0.838 (inactive)"}
{"target": "SPECC1 C740 (UniProt Q5M775)", "sequence (Q5M775 whole entry, looked up)": "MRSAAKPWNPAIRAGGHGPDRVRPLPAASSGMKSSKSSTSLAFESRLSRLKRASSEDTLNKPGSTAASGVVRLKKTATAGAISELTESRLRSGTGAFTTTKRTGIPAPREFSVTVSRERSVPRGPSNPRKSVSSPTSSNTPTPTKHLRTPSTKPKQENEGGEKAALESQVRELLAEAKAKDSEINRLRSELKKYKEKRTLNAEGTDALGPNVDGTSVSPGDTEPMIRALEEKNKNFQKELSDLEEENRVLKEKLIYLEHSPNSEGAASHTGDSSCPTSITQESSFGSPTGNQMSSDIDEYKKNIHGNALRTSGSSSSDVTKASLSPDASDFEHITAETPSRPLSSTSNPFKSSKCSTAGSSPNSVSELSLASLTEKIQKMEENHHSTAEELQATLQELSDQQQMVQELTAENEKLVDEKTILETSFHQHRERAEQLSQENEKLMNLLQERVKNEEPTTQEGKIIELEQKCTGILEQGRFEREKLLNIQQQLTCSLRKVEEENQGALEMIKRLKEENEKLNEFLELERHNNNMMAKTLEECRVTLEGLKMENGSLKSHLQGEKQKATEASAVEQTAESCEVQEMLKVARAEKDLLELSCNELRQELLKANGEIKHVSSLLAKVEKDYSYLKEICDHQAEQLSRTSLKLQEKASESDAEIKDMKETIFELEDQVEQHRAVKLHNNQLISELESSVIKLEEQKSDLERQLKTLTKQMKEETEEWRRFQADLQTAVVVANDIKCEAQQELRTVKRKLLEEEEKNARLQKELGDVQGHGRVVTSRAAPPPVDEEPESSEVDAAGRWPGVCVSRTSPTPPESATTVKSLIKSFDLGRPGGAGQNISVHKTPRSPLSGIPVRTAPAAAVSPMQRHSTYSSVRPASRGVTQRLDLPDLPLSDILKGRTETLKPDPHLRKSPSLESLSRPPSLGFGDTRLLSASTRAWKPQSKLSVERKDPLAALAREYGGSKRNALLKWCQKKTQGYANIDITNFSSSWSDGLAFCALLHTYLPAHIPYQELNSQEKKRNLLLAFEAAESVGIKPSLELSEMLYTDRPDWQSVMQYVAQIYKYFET", "log2 ratio of iodoacetamide-alkyne labeling": "-0.0117 (inactive)"}
{"target": "PPP2R5D C17 (UniProt Q14738)", "log2 ratio of iodoacetamide-alkyne labeling": "0.818 (inactive)"}
{"target": "UniProt Q13247_C61", "log2 ratio of iodoacetamide-alkyne labeling": "-0.0753 (inactive)"}
{"target": "EXOSC7 C85 (UniProt Q15024)", "log2 ratio of iodoacetamide-alkyne labeling": "-0.0747 (inactive)"}
{"target": "RING1 C69 (UniProt Q06587)", "sequence (Q06587 whole entry, looked up)": "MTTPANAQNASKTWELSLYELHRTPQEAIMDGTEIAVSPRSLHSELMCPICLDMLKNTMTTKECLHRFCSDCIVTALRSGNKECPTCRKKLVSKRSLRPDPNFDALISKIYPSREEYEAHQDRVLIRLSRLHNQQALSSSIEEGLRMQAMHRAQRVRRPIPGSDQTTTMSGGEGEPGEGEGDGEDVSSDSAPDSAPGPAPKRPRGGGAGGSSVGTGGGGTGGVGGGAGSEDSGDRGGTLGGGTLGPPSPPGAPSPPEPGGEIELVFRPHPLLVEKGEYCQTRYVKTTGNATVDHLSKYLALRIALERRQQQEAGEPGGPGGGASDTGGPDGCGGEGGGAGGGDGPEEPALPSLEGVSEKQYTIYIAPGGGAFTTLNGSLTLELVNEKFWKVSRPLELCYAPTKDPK", "log2 ratio of iodoacetamide-alkyne labeling": "0.171 (inactive)"}
{"target": "SAFB C404 (UniProt Q15424)", "log2 ratio of iodoacetamide-alkyne labeling": "1.14 (active)"}
{"target": "UniProt Q15365_C158", "log2 ratio of iodoacetamide-alkyne labeling": "0.366 (inactive)"}
{"target": "TBCE C371 (UniProt Q15813)", "log2 ratio of iodoacetamide-alkyne labeling": "0.185 (inactive)"}
{"target": "HCCS C66 (UniProt P53701)", "log2 ratio of iodoacetamide-alkyne labeling": "0.724 (inactive)"}
{"target": "PAFAH1B3 C55 (UniProt Q15102)", "log2 ratio of iodoacetamide-alkyne labeling": "0.0597 (inactive)"}
{"target": "UniProt P60891_C230", "log2 ratio of iodoacetamide-alkyne labeling": "0.704 (inactive)"}
{"target": "SUCLG1 C181 (UniProt P53597)", "log2 ratio of iodoacetamide-alkyne labeling": "1.72 (active)"}
{"target": "DIP2A C6 (UniProt Q14689)", "log2 ratio of iodoacetamide-alkyne labeling": "1.75 (active)"}
{"target": "TLE3 C528 (UniProt Q04726)", "sequence (Q04726 whole entry)": "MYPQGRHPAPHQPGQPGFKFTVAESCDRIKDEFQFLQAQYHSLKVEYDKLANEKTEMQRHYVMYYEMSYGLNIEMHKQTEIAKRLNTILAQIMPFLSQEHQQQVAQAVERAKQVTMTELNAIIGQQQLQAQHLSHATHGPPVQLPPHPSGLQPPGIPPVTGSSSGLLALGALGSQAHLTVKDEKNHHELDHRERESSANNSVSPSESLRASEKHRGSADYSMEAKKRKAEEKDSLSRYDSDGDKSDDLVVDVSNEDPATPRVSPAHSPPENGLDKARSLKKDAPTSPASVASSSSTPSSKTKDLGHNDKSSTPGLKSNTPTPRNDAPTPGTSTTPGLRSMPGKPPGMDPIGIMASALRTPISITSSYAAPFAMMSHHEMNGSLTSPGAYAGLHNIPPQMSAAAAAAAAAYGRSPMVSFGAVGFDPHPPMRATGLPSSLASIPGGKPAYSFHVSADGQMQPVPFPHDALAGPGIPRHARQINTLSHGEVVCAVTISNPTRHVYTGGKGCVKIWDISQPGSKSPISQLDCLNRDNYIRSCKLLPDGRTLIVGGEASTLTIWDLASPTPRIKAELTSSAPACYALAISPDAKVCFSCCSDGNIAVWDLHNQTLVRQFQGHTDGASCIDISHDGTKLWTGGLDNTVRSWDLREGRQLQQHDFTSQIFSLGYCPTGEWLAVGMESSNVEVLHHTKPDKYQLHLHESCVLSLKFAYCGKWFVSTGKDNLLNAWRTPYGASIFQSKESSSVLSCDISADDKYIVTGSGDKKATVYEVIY", "log2 ratio of iodoacetamide-alkyne labeling": "1.34 (active)"}
{"target": "UniProt Q3LXA3_C24", "log2 ratio of iodoacetamide-alkyne labeling": "0.218 (inactive)"}
{"target": "TJP1 C1727 (UniProt Q07157)", "log2 ratio of iodoacetamide-alkyne labeling": "0.0718 (inactive)"}
{"target": "RPL18 C134 (UniProt Q07020)", "log2 ratio of iodoacetamide-alkyne labeling": "0.213 (inactive)"}
{"target": "RPS27A C144 (UniProt P62979)", "log2 ratio of iodoacetamide-alkyne labeling": "-0.175 (inactive)"}
{"target": "DYNC1H1 C4216 (UniProt Q14204)", "log2 ratio of iodoacetamide-alkyne labeling": "0.162 (inactive)"}
{"target": "MARS C38 (UniProt P56192)", "sequence (P56192 whole entry, looked up)": "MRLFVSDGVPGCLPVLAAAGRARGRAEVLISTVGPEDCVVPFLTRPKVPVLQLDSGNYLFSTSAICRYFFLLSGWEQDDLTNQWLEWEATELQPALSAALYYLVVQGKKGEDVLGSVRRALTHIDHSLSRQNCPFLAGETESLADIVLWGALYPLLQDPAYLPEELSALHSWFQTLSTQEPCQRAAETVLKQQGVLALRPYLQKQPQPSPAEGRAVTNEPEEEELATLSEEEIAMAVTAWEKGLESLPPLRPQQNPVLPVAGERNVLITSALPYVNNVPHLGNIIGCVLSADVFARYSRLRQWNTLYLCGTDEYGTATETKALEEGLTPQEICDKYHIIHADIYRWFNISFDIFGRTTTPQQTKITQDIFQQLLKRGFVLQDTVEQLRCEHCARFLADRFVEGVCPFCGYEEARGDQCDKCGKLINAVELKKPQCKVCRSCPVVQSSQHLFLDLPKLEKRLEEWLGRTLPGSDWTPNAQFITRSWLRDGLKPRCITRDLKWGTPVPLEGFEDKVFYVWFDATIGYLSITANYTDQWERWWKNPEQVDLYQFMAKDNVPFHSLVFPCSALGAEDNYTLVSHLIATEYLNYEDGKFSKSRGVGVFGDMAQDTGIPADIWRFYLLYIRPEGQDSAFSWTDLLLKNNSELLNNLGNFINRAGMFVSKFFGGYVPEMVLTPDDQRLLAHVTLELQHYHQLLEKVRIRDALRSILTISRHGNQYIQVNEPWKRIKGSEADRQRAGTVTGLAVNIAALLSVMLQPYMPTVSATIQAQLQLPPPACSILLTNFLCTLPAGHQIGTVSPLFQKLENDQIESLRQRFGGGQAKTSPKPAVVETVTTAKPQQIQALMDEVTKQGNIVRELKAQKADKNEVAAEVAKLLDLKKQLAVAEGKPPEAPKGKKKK", "log2 ratio of iodoacetamide-alkyne labeling": "0.14 (inactive)"}
{"target": "CNBP C171 (UniProt P62633)", "sequence (P62633 whole entry, looked up)": "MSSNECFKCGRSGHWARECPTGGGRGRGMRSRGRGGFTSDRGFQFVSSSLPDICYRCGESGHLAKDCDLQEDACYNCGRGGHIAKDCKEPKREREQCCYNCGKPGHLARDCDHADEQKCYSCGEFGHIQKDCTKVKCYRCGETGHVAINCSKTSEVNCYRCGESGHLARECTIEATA", "log2 ratio of iodoacetamide-alkyne labeling": "-0.0616 (inactive)"}
{"target": "UniProt P68431_C111", "log2 ratio of iodoacetamide-alkyne labeling": "0.142 (inactive)"}
{"target": "SORD C45 (UniProt Q00796)", "log2 ratio of iodoacetamide-alkyne labeling": "-0.0713 (inactive)"}
{"target": "ACTR3 C12 (UniProt P61158)", "log2 ratio of iodoacetamide-alkyne labeling": "0.212 (inactive)"}
{"target": "MIA3 C1513 (UniProt Q5JRA6)", "log2 ratio of iodoacetamide-alkyne labeling": "0.31 (inactive)"}
{"target": "C5orf22 C195 (UniProt Q49AR2)", "log2 ratio of iodoacetamide-alkyne labeling": "0.458 (inactive)"}
{"target": "UniProt P78527_C1904", "log2 ratio of iodoacetamide-alkyne labeling": "0.286 (inactive)"}
{"target": "RRP12 C31 (UniProt Q5JTH9)", "log2 ratio of iodoacetamide-alkyne labeling": "1.26 (active)"}
{"target": "PITRM1 C556 (UniProt Q5JRX3)", "sequence (Q5JRX3 whole entry, looked up)": "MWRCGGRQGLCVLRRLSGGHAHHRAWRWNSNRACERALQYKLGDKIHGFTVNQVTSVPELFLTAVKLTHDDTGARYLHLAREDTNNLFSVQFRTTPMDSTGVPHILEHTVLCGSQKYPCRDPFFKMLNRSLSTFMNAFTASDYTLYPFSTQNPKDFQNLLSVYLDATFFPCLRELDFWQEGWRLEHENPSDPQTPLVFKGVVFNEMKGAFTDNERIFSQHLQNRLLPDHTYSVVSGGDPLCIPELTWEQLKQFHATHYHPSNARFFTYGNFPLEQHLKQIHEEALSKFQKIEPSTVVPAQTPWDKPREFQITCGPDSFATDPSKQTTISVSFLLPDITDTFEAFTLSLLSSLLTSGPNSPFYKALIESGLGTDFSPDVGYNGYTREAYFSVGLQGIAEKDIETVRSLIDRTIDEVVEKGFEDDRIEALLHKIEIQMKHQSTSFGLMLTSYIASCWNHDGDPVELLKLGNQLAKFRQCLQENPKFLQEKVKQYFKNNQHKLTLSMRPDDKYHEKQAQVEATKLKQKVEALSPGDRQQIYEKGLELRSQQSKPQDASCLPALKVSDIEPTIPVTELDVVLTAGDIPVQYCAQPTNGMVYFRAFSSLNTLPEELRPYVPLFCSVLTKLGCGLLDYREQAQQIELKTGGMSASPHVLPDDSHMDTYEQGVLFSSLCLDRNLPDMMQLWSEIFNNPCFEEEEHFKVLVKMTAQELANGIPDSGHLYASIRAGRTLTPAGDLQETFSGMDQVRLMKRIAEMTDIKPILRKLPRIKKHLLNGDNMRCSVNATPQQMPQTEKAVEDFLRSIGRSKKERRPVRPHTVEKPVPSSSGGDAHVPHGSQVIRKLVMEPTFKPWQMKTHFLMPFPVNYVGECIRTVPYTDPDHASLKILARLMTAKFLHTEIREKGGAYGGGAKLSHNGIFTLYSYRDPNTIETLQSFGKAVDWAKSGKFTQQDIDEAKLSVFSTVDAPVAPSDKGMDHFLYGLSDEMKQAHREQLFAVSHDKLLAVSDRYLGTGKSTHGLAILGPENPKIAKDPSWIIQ", "log2 ratio of iodoacetamide-alkyne labeling": "0.0671 (inactive)"}
{"target": "UniProt Q15365_C118", "log2 ratio of iodoacetamide-alkyne labeling": "1.72 (active)"}
{"target": "BMS1 C895 (UniProt Q14692)", "log2 ratio of iodoacetamide-alkyne labeling": "0.11 (inactive)"}
